This is a sample that favours compounds with a hit; in the whole collection about 1.8% have one here.
LYPLA1 inh: counter-screen for PME1 inhibitors: inhibitors of human LYPLA1. O75608. recombinant LYPLA1, FP-Rh probe fluorescence polarization. inhibition, % at 5.9 µM. actives 0.16% (n = 320,000);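 active = inhibition above the mean of all tested compounds plus 3 SD, set per campaign, cut at about 14% in these data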;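 also: inhibitors block serine hydrolase probe labeling of LYPLA1 so polarization falls; 0% = enzyme with DMSO and 100% = wells lacking LYPLA1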
LYPLA2 counter: LYPLA2 (human) inhibition in PME1 counter-screen. inhibition, % at 5.9 µM. recombinant LYPLA2, FP-Rh probe fluorescence polarization. actives 0.38% (n = 320,000). AID 2177. O95372;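 active = inhibition above the screen-wide mean plus 3 SD, limit set per campaign, cut at about 26% in these data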;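 also: 0% = LYPLA2 with DMSO and 100% = wells lacking LYPLA2 enzyme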
Target sequence (O95372 whole entry, looked up): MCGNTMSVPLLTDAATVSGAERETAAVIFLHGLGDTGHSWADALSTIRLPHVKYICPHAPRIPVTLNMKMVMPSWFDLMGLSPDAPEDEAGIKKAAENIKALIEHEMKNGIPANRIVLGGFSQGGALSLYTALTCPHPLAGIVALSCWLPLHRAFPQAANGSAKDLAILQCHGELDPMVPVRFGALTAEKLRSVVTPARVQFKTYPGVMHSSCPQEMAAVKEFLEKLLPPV
PAD4 inh: blocks human protein arginine deiminase 4. Q9UM07. recombinant PAD4, RCA probe fluorescence polarization. inhibition, % at 6.36 µM. actives 0.41% (n = 330,000). AID 485272;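 active = percent inhibition above a cutoff equal to the mean of all tested compounds plus 3 SD, cut at about 15% in these data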;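 also: 0% = PAD4 with RCA probe and DMSO and 100% = probe without PAD4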
GSTO1 counter: counter-screen for RBBP9 inhibitors: inhibitors of human GSTO1; P78417; recombinant GSTO1, activity-based probe fluorescence polarization; inhibition, % at 5.96 µM; actives 1.1% (n = 300,000); AID 1974;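 active = inhibition above the campaign mean inhibition plus 3 SD, cut at about 35% in these data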;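 also: 0% = GSTO1-1 with DMSO and 100% = wells lacking GSTO1-1 enzyme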
Target sequence (P78417 whole entry, looked up): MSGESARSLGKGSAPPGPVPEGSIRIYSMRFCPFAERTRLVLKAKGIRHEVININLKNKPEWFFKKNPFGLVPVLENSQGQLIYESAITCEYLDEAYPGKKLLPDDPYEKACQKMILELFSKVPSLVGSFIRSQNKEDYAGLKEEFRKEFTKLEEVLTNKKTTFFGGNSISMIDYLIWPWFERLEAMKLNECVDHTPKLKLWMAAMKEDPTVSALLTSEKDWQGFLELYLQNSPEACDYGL
Fam108B inh: blocks mouse Fam108B hydrolase in RBBP9 counter-screen. recombinant Fam108B, FP-Rh probe fluorescence polarization. inhibition, % at 9.51 µM. actives 0.33% (n = 300,000). AID 1947;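 active = inhibition above the screen mean inhibition plus 3 SD, computed separately per campaign, cut at about 18% in these data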;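 also: inhibitors lower polarization as less probe binds the enzyme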
PME-1 inh: PME-1 (human) inhibition | Q9Y570 | recombinant PME-1, FP-Rh probe fluorescence polarization | AID 2130 | inhibition, % at 5.9 µM | actives 0.53% (n = 320,000);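 active = inhibition above the campaign mean of all compounds plus 3 SD, cut at about 26% in these data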;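 also: competitive labeling of PME-1 active site by serine hydrolase directed probe; 0% = PME-1 with DMSO and 100% = wells lacking PME-1 enzyme; inhibitors block probe labeling so polarization falls and inhibition rises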
Active calls of the source: *; . = not tested or not shown.

SMILES | LYPLA1 inh | LYPLA2 counter | PAD4 inh | GSTO1 counter | Fam108B inh | PME-1 inh
CCN(CC)c1ccc(/C=N/NC(=O)c2cc3ccccc3[nH]2)cc1 | -11 | -6 | 1 | -3 | 4 | 14
O=C1CN(C(=O)c2cc3ccccc3oc2=O)C(c2ccccc2)c2cc(F)ccc2N1 (centres undefined) | -1 | 11 | 0 | 2 | 1 | 34*
COc1ccc(-c2cc(=O)n(-c3ccc([N+](=O)[O-])cc3)[nH]2)cc1 | -9 | 4 | 36* | 53* | 3 | 20
COc1cc(/C=N/Nc2nc3ccccc3[nH]2)cc(OC)c1O | 7 | 4 | -11 | 73* | 3 | -34
COc1cc(C2Nc3cccc4cccc(c34)N2)ccc1O | -19 | -15 | -5 | 31 | 11 | 27*
O=C(C(Cl)Cl)N1CCN(Cc2ccccc2)CC1 | 0 | 2 | -4 | 35* | -3 | -6
Cc1ccc(NC(=O)c2cc3c(=O)oc4ccc(C)cc4c3s2)nc1 | 0 | 1 | -3 | 8 | -14 | -3
COc1ccc(OC)c2[nH]c(=O)c(CCNC(=O)C(C)C)cc12 | 0 | 2 | 0 | 3 | 0 | 3
COc1ccc(N2CCN(C(=O)COC(=O)c3cc(S(=O)(=O)N(C)C)ccc3N3CCCC3)CC2)cc1 | 3 | 6 | 5 | 3 | 2 | -1
O=C(CCl)c1ccc2c(c1)CCN2C(=O)C1CC1 | 2 | 1 | -3 | 57* | -3 | 0
Cc1ccc(NC(=O)CSc2nnc(CNC(=O)c3ccco3)n2C)cc1C | 4 | 8 | -1 | 12 | 3 | 2
C[C@@H]1C(=O)N(c2ccccc2)[C@@H]1c1ccncc1 | . | . | 1 | . | . | .
Cc1ccc(NC(=O)/C(C#N)=N/Nc2ccc(C(=O)O)cc2)c(C)c1 | 0 | -4 | -1 | -4 | -2 | -5
CCOC(=O)N1CCN(c2nc3ccccn3c(=O)c2C=O)CC1 | -1 | -8 | -7 | 2 | -2 | -2
COc1ccc(OC)c(NC(=O)COc2coc(CN3CCc4ccccc43)cc2=O)c1 | 3 | 6 | 4 | -1 | -7 | 2
Nc1ncnc2c1ncn2[C@@H]1O[C@H](CNCc2ccccc2OCc2ccc(Cl)cc2Cl)[C@@H](O)[C@H]1O | . | . | -4 | . | . | .
O=c1cc(N=Nc2ccc(Cl)cc2)[nH]c(=O)[nH]1 | 1 | -1 | 1 | 47* | 0 | 2
COc1ccc(-n2c(C)cc(C(=O)COc3ccc(C)nc3[N+](=O)[O-])c2C)cc1 | 5 | 26* | -1 | 3 | 5 | -3
CCOC(=O)N1CCN(C(=O)/C(=C/c2ccc(Br)cc2)NC(=O)c2ccc(OC)cc2)CC1 | 0 | 5 | -3 | -2 | 1 | 0
O=C(c1cc2ccccc2oc1=O)N(c1ccccc1)C1C=CS(=O)(=O)C1 (centres undefined) | -1 | -3 | -3 | -2 | 2 | -1
CCc1ccc(-c2cc(C(=O)N/N=C/c3c[nH]c4ccccc34)[nH]n2)cc1 | -19 | -23 | 3 | -30 | 2 | 40*
COc1ccc(N=Nc2nc3ccc(Br)cc3n2C)cc1 | -4 | -1 | 3 | 4 | 3 | 41*
COc1ccc(CCNC(=O)Oc2ccccc2)cc1OC | -3 | -7 | 1 | 0 | 3 | 3
CC(=O)c1c(C)[nH]c(C(=O)OCC(=O)c2c[nH]c3ccccc23)c1C | -6 | -1 | -5 | . | . | -9
CC(NC(=O)Cn1ncc(Cl)c(Cl)c1=O)C12CC3CC(CC(C3)C1)C2 (centres undefined) | 2 | 2 | 5 | 37* | 2 | 2
SMILES | LYPLA1 inh | LYPLA2 counter | PAD4 inh | GSTO1 counter | Fam108B inh | PME-1 inh
CCCCCCOC(=O)CCc1c(C)nc(N)[nH]c1=O | -3 | -1 | -4 | -4 | -1 | -6
O=[N+]([O-])CC(=Nc1ccc(Cl)cc1)N/N=C\c1oc(O)c2ccccc12 | 2 | 5 | -9 | 21 | 8 | 52*
CCC(C)(C)C1CCc2c(sc(NC(=O)c3ccccc3C(=O)O)c2C#N)C1 (centres undefined) | 2 | 4 | -7 | -34 | -2 | 27*
O=C(N/C(=C\c1ccc(Cl)cc1)C(=O)N1CCOCC1)c1ccco1 | 1 | -2 | -2 | 6 | -1 | -3
CC(C(=O)Nc1ccc(C(=O)O)c(O)c1)N1C(=O)/C(=C\c2ccco2)SC1=S (centres undefined) | 1 | -7 | 11 | 28 | 19* | -31
Cc1ccc2nc(=O)c(NNc3ccccc3)cnc2c1 | -3 | -1 | -2 | -3 | 4 | 41*
Nc1c(C(=O)Nc2ccc(F)cc2)sc2nc(-c3ccco3)ccc12 | -14 | -13 | -8 | 9 | 10 | 58*
Cc1cccc(/C=C/C(=O)c2cc(Br)ccc(=O)c2O)c1 | -2 | 2 | 1 | 35* | 5 | 4
O=C(O)C1Nc2c(Cl)cc(Cl)c(Cl)c2C2C=CCC12 (centres undefined) | -1 | 10 | -5 | 26 | 15 | 18
Oc1ccccc1N=Nc1nc(-c2ccccc2)c(-c2ccccc2)[nH]1 | -12 | -3 | -6 | -12 | 17 | 35*
O=S(=O)(c1ccc(NC(=S)N2CCN(c3ccc(O)cc3)CC2)cc1)N1CCOCC1 | 1 | 35* | -2 | 15 | 2 | 2
CCOC(=O)c1c(C)[nH]c(C)c1C(=O)COC(=O)c1ccc(OC)c(OC)c1 | 0 | 1 | -4 | 35* | 0 | 2
CCN(CC)S(=O)(=O)c1cc(NC(=O)C(C)N2CCN(c3ccccn3)CC2)ccc1C (centres undefined) | 1 | 1 | -1 | 12 | 3 | 29*
Cc1ccc(-n2c3nc(=O)[nH]c(=O)c-3cc3cc([N+](=O)[O-])ccc32)cc1 | 4 | 2 | -1 | 16 | 15 | 63*
O=[N+]([O-])c1cccc(-c2nc(-c3ccccc3)c(-c3cccs3)[nH]2)c1 | 2 | 1 | -5 | -4 | -2 | 2
O=C(N/N=C1/C(=O)c2cccc3cccc1c23)c1ccc(Cl)cc1 | 6 | 31* | 2 | 30 | 10 | 7
CCN(c1ccccc1)S(=O)(=O)c1ccc(Cl)c(NC(=O)COC(=O)c2ccc(O)cc2)c1 | -16 | -14 | 5 | -2 | 1 | 3
Fc1cccc2sc(Nc3nnc(-c4ccccc4)o3)nc12 | 0 | 4 | 5 | -28 | 14 | 28*
O=c1oc(-c2ccc(O)c(O)c2)cc2cccc(O)c12 | . | . | -3 | . | . | .
CCOC(=O)C1=C(COC(=O)CCC(=O)c2ccc(C)cc2)NC(=O)NC1C (centres undefined) | 0 | 5 | 0 | . | . | 5
C[C@H](CO)N1C[C@H](C)[C@@H](CN(C)CC2CCCCC2)Oc2ccc(NC(=O)CCN3CCOCC3)cc2C1=O | . | . | -2 | . | . | .
O=C(c1cccs1)N(Cc1ccc(Cl)cc1)C1CCS(=O)(=O)C1 (centres undefined) | 1 | 4 | 3 | 0 | -2 | 1
C=CCOC(=O)C1=C[C@H](c2ccc(Br)cc2)C[C@H](OCc2ccc(CO)cc2)O1 | -2 | -5 | -4 | -1 | -4 | -2
O=C(N/N=C/c1cc(O)ccc1[N+](=O)[O-])c1ccc2c(c1)OCCO2 | 3 | 11 | -5 | 16 | 3 | 7
Cc1ccc(C)n1Cc1ccc(C(=O)O)cc1 | -8 | -7 | 7 | 59* | 37* | -18
O=C1C(Cl)=C(N2CCCC2)C(=O)N1c1ccc(F)cc1 | 1 | 3 | 3 | 35* | -2 | 0

High-throughput results as filed in PubChem BioAssay.
